Inconclusive results are not listed. Unmarked numbers belong to inactive results. Active and inactive are the calls of the source. Calls follow the shape of the dose curve; as a rule, active = well fitted inhibition curve with a large enough effect; inconclusive = small, poorly fitted or top-dose-only effect; inactive = no such curve, though single readings can be large or run the other way.
Assay: qHTS for Inhibitors of ATXN expression: Validation (AID 588378); also: nearly all actives have a fitted effect of over 75% in size
Conditions: cell-based ATXN2 expression reporter assay, luminescence; series mostly up to 57.1 µM; activity change, negative = inhibition: at the top concentration
Excerpt: Spinocerebellar ataxia type 2 (SCA2) is a multisystem neurodegenerative disease caused by a dominantly-acting mutation leading to expansion of a polyQ domain in the ataxin-2 protein (ATXN2). SCA2 patients develop progressive ataxia and later lose function in other neuronal systems. Prominent parkinsonian signs develop in some patients. Similar to many neurodegenerative disorders, no symptomatic or disease-modifying treatments are known.
The primary objective of project is to identify compounds inhibiting ATXN2 expression and to test them for efficacy in SCA2 mouse models. To this end, in a collaboration between Dr. Daniel Scoles and scientists at NCGC, a cell-based assay adapted to high-throughput screening has been developed to screen the NIH Molecular Libraries Small Molecule Repository (MLSMR).
NIH Chemical Genomics Center [NCGC]
NIH Molecular Libraries Probe Centers Network [MLPCN]
Assay Submitter (PI): Stefan Pulst and Daniel Scoles, University of Utah
4 ul of HEK293-ATXN2-FFLuc cell suspension (TBD cells/microL in phenol-red free DMEM) are dispensed into Greiner white solid bottom 1536-well assay plates, yielding a final well density of TBD cells/well. Plates are incubated for 2 hrs at 37 degrees C in 5% humidified CO2 to allow cell attachment. Compounds are then transferred via Kalypsys pin tool equipped with 1536-pin array (10nl slotted pins, V&P Scientific, San Diego, CA). In addition, duplicate serial dilutions of the control compounds ChemBridge 5553825, a previously identified ATXN2 expression inhibitor, and a known luciferase inhibitor, are pin-transferred. After incubation at 37 degrees C in 5% humidified CO2 for 24 hrs, CellTiter-Fluor reagent (1 ul) (Promega, Madison, WI) is then added and plates are incubated for 30 minutes, before being transferred to a ViewLux high-throughput CCD imager (PerkinElmer), wherein single end-point fluorescence measurements are acquired using the 405 nm excitation/525 nm emission filter set to assess cell viability. Next, Bright-Glo luciferase substrate detection reagent (3 ul) (Promega, Madison, WI) is added to each well and incubated for an additional 5 minutes. Luminescence is then measured on the ViewLux imager equipped with a clear emission filter using a 2 sec exposure.
% is scaled to controls: 0 for no effect and ±100 for the full control effect; potency is read from the fitted curve at half-maximal effect.

Row | SMILES | activity change, negative = inhibition [%] | Potency
1 | COC(=O)C1=CO[C@@H](O)[C@@H]2C(CO)=CC[C@H]12 | -28.7 | 
2 | C[N+](C)(C)CCO | 0.414 | 
3 | Cc1nn(-c2ccccc2)c(C)c1/C=N/N1CCN(Cc2ccccc2)CC1 | -4.74 | 
4 | N[C@@H](Cn1ccc(=O)c(O)c1)C(=O)O | -6.38 | 
5 | O=C1NC(c2cccc([N+](=O)[O-])c2)=CCN1c1ccccc1O | 5.34 | 
6 | CCN(CC)CCNC(=O)c1ccc(NS(C)(=O)=O)cc1 | 0.924 | 
7 | O=C1NC(=O)/C(=C/c2ccc3c(c2)OC(F)(F)O3)S1 | 67 | 
8 | Clc1ccc2c(c1)N=C(N1CCNCC1)c1ccccc1N2 |  | 12.6 µM (active)
9 | Cn1cnc2c(NCc3ccccc3)nc(NCCO)nc21 | 10.7 | 
10 | O=[N+]([O-])c1ccc(-c2nc(-c3ccc(F)cc3)c(-c3ccncc3)[nH]2)cc1 | 1.59 | 
11 | NC(N)=NCCCCN=C(N)N | -14.3 | 
12 | COc1ccccc1N1CCN(CCN2C(=O)CC3(CCCC3)CC2=O)CC1 | -8.71 | 
13 | Brc1ccc([C@H]2CN3CCSC3=N2)cc1 | -13.9 | 

— PubChem BioAssay (NCATS)
